An excerpt weighted towards active compounds, which were near 21% of everything screened.
VP16 counter = VP16 counterscreen qHTS for inhibitors of ROR gamma transcriptional activity; Drosophila S2 Gal4-VP16 UAS-luciferase, luminescence, 20 h; Potency, µM (top dose mostly 53.6 µM), inactives show top-dose activity, negative = inhibition, most hits filed as inhibitors; 3.5% of 310,000 active; AID 2546, 2010;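 also: Gal4-VP16 expression switched on by copper sulfate through the metallothionein promoter; potency is read from the fitted curve at half-maximal effect; nearly all actives have a fitted effect of over 50% in size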
IL1B secr inh = qHTS for Inhibitors of Inflammasome Signaling: IL-1-beta AlphaLISA Primary Screen. THP-1 LPS/ATP IL-1B secretion, AlphaLISA, 16 h; stronger effect = lower value. activity change, % at 57.5 µM. 4.7% of 360,000 active. AID 743279, 2014; in the data active = activity change below about -50%; inconclusive = mostly about -30% to -49%
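THP-1 cells pretreated 1 hr with compounds (up to 57.5 uM final), then stimulated with LPS (250 ng/mL final) plus ATP (1.25 mM final); secreted IL-1B measured by AlphaLISA after 16 hr, decreased signal indicating inhibition.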
RORg inh = qHTS for inhibitors of ROR gamma transcriptional activity. Drosophila S2 Gal4-RORgamma UAS-luciferase reporter, 20 h. Potency, µM (doses to about 53.6 µM), for the others: top-dose activity change, negative = inhibition, actives largely listed as inhibitors. 5.4% of 310,000 active; also: potency is read from the fitted curve at half-maximal effect; nearly all actives have a fitted effect of over 60% in size
Target sequence (P51450 whole entry, looked up, the tested form may be a part): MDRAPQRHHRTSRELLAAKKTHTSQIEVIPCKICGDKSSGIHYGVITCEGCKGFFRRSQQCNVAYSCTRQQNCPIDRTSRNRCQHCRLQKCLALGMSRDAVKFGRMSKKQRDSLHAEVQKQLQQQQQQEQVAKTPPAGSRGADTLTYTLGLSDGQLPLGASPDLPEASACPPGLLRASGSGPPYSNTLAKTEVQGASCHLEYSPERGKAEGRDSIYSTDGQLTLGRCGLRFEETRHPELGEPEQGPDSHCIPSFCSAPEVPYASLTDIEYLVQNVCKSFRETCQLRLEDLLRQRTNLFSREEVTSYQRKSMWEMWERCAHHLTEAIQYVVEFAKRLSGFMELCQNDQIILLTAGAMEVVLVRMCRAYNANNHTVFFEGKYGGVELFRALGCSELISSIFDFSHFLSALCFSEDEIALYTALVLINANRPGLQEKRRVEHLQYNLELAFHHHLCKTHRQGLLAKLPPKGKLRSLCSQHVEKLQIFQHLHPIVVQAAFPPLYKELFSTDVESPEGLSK
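In this cell-based reporter format, copper sulfate (700 uM final) drives Gal4–ROR gamma fusion expression from a metallothionein promoter in Drosophila Schneider cells; compounds preincubated 1 hr, reporter read after 20 hr at ambient temperature.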
ELG1 DNA repair = qHTS screen for small molecules that inhibit ELG1-dependent DNA repair in human embryonic kidney (HEK293T) cells expressing luciferase-tagged ELG1. HEK293T ELG1-luciferase reporter, luminescence, 16 h; DNA damage induced by 5-fluorouridine. Potency, µM (series often up to 46.1 µM), inactives show top-dose activity change, negative = inhibition, usual class: inhibitors. 2.3% of 330,000 active. AID 504467, 2011; also: potency is read from the fitted curve at half-maximal effect; nearly all actives have a fitted effect of over 55% in size
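Cells (2,000 per well) received 5-fluorouridine plus test compound or DMSO and were incubated 16 hr at 37 °C, 5% CO2. Luciferase activity was read by luminescence 30 min after ONE-Glo addition; signal suppression marked inhibition of damage-induced ELG1 function.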
DT40 TDP1 no CPT = qHTS for Inhibitors of human tyrosyl-DNA phosphodiesterase 1 (TDP1): qHTS in cells in absence of CPT | DT40 Tdp1-/- hTDP1 cells, no CPT, ATP luminescence, 48 h | Potency, µM (top dose mostly 46.2 µM), inactives show at the highest dose activity change, negative = growth inhibition, usual class: inhibitors | 15% of 420,000 active; also: potency is read from the fitted curve at half-maximal effect; nearly all actives have a fitted effect of over 55% in size
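Camptothecin absent (DMSO only). Human TDP1-complemented DT40 knockout cells, 400 cells/well, 37 °C for minimum 48 hr; ATP measured via CellTiter-Glo, 30 min dark incubation, luminescence.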
TDP1 cell CPT = qHTS for Inhibitors of human tyrosyl-DNA phosphodiesterase 1 (TDP1): qHTS in cells in presence of CPT. chicken DT40 Tdp1-/-;hTDP1 cells + 20 nM CPT, ATP luminescence, 48 h. Potency, µM (highest dose often 46.2 µM), for inactives: at the top dose activity change, negative = growth inhibition, hits mostly inhibitors. 12% of 420,000 active. AID 686979, 2013; also: potency is read from the fitted curve at half-maximal effect; nearly all actives have a fitted effect of over 55% in size
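Chicken DT40 Tdp1-/- cells stably complemented with human TDP1 were seeded at 400 cells/well in medium containing 20 nM camptothecin, exposed to pin-transferred compounds, and grown at 37 °C for at least 48 hr. Viability was read as ATP luminescence.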
* marks the source's active call; other numbers are inactive results; [ ] = dose if it differs, or a comment. Unless noted, calls follow the shape of the dose curve; as a rule, active = well fitted curve in the direction sought with a large enough effect; inconclusive = small, poorly fitted or top-dose-only effect, or another doubt; inactive = no such curve, though single readings can be large; an effect the other way counts as inactive or inconclusive. % is scaled to controls: 0 for no effect and ±100 for the full control effect.

How did O=C(/C=C/c1cccc([N+](=O)[O-])c1)NC(=S)Nc1cccc(NC(=O)c2ccccc2Cl)c1 do in these assays?
VP16 counter: -4%; IL1B secr inh: inconclusive; RORg inh: inconclusive; ELG1 DNA repair: inconclusive; DT40 TDP1 no CPT: 13µM*; TDP1 cell CPT: 15µM*

Results for COc1cc(Nc2ccc(C)cc2)c([N+](=O)[O-])nc1[N+](=O)[O-] ?
VP16 counter: -15%; IL1B secr inh: 74; RORg inh: -9%; ELG1 DNA repair: 0%; DT40 TDP1 no CPT: 2.6µM*; TDP1 cell CPT: 2.1µM*

Results for CCOC(=O)C1=C(C)N(CCCC(=O)O)C(=O)NC1c1ccccc1Cl (stereo unspecified) ?
IL1B secr inh: 10; DT40 TDP1 no CPT: -10%; TDP1 cell CPT: -1%

What do the screens show for `COc1ccc(C(=O)N2CCC2(C)C(=O)O)cc1C(F)(F)F` (stereo unspecified)?
IL1B secr inh: 8; DT40 TDP1 no CPT: 6%; TDP1 cell CPT: -2%

What do the screens show for `O=C(NCCCN1CCOCC1)C1COc2ccccc2O1` (stereo unspecified)?
VP16 counter: -6%; IL1B secr inh: -3; RORg inh: 0%; ELG1 DNA repair: -4%; DT40 TDP1 no CPT: -1%; TDP1 cell CPT: -6%

How did COc1ccc(OC)c(CNc2nc3ccccc3n2CCN2CCCCC2)c1 do in these assays?
VP16 counter: 2%; IL1B secr inh: -17; RORg inh: 11%; ELG1 DNA repair: inconclusive; DT40 TDP1 no CPT: inconclusive; TDP1 cell CPT: inconclusive

Results for COc1cc(/C=N/Nc2nc(Nc3ccccc3)nc(N3CCCCC3)n2)ccc1OCC(=O)O ?
VP16 counter: -14%; IL1B secr inh: 6; RORg inh: -9%; ELG1 DNA repair: 9%; DT40 TDP1 no CPT: inconclusive; TDP1 cell CPT: inconclusive

Results for COc1cccc(C(=O)O/N=C(\N)Cc2ccc(Cl)cc2)c1 ?
VP16 counter: 13µM*; IL1B secr inh: -9; RORg inh: -38%; ELG1 DNA repair: 1%; DT40 TDP1 no CPT: inconclusive; TDP1 cell CPT: inconclusive

How did Cc1cccc(C)c1NC(=O)C1(C)CSCC(=O)N1Cc1cccs1 (stereo unspecified) do in these assays?
IL1B secr inh: -10; DT40 TDP1 no CPT: -16%; TDP1 cell CPT: -29%

Results for COc1ccc(C(=O)CSC2=C(C#N)C3(CCCCC3)C(C#N)=C(N)N2)cc1 ?
VP16 counter: -2%; IL1B secr inh: -12; RORg inh: 28%; ELG1 DNA repair: inconclusive; DT40 TDP1 no CPT: 16µM*; TDP1 cell CPT: inconclusive

What do the screens show for `O=C(Cc1nnc(NC(=O)c2ccccc2)s1)N/N=C/c1cccc(O)c1`?
VP16 counter: -3%; IL1B secr inh: 0; RORg inh: 11%; ELG1 DNA repair: 8%; DT40 TDP1 no CPT: -3%; TDP1 cell CPT: 27%

What do the screens show for `CCn1c(-c2cc(-c3ccccc3)sc2N)n[nH]c1=S`?
VP16 counter: 13µM*; IL1B secr inh: 11; RORg inh: 4µM*; ELG1 DNA repair: inconclusive; DT40 TDP1 no CPT: 8.2µM*; TDP1 cell CPT: inconclusive

How did COc1cc(CC(NC(C)=O)C(=O)NC2CCN(c3c4c(nc5ncnn35)CCC4)CC2)cc(OC)c1 (stereo unspecified) do in these assays?
VP16 counter: 6%; RORg inh: 3%; ELG1 DNA repair: -2%

Results for COC(=O)c1nnn(CC(=O)Nc2c(C)cccc2C)c1N ?
DT40 TDP1 no CPT: 15%; TDP1 cell CPT: -1%

How did COc1ccc(Cl)c(-c2cc(C(=O)NCc3ccc(C(F)(F)F)cc3)[nH]n2)c1 do in these assays?
IL1B secr inh: -28; DT40 TDP1 no CPT: inconclusive; TDP1 cell CPT: 16µM*

Results for CCN1C(=O)[C@H]2[C@H]3[C@H](O)[C@H](O)C/C(=N/O[C@@H]4O[C@@H](COC(C)=O)[C@@H](OC(C)=O)[C@@H](OC(C)=O)[C@H]4OC(C)=O)[C@@H]3CC[C@@H]2C1=O ?
VP16 counter: -8%[10 µM]; RORg inh: 7%[10 µM]

How did CCOc1ccc(Br)cc1S(=O)(=O)Nc1cccc(-c2ccc(OC)nn2)c1 do in these assays?
DT40 TDP1 no CPT: -71%; TDP1 cell CPT: -82%

What do the screens show for `CCOC(=O)c1c(-c2ccc(C)cc2)csc1NC(=O)/C(C#N)=C/c1ccc(O)c(OC)c1`?
VP16 counter: -18%; IL1B secr inh: -22; RORg inh: 32%; ELG1 DNA repair: inconclusive; DT40 TDP1 no CPT: 15µM*; TDP1 cell CPT: inconclusive

How did CN(CCc1ccccc1)C1CCCN(C(=O)Cn2cccn2)C1 (stereo unspecified) do in these assays?
VP16 counter: 1%; IL1B secr inh: 0; RORg inh: -21%; ELG1 DNA repair: 3%; DT40 TDP1 no CPT: 23%; TDP1 cell CPT: 4%

Results for Cc1cc(Cl)ccc1NC(=S)NCc1cccs1 ?
VP16 counter: 8.9µM*; IL1B secr inh: 0; RORg inh: 4µM*; ELG1 DNA repair: -19%; DT40 TDP1 no CPT: inconclusive; TDP1 cell CPT: -4%

How did C[C@H](CO)N1C[C@H](C)[C@@H](CN(C)C(=O)Nc2ccc(C(F)(F)F)cc2)Oc2ccc(NC(=O)Nc3ccc(C(F)(F)F)cc3)cc2C1=O do in these assays?
IL1B secr inh: inconclusive; ELG1 DNA repair: -11%; DT40 TDP1 no CPT: inconclusive; TDP1 cell CPT: inconclusive

What do the screens show for `COc1cc(-c2cnc3c(NC=O)cc(-c4cccnc4)cn23)cc(OC)c1OC`?
IL1B secr inh: 99; DT40 TDP1 no CPT: 2.9µM*; TDP1 cell CPT: 2.9µM*

How did CC(CNC(=S)Nc1cc(F)cc(F)c1)CSc1ccc(Cl)cc1 (stereo unspecified) do in these assays?
VP16 counter: inconclusive; IL1B secr inh: -97*; RORg inh: 8.9µM*; ELG1 DNA repair: 11%; DT40 TDP1 no CPT: 26µM*; TDP1 cell CPT: inconclusive

Results for CCC(C)Sc1ccc([C@H]2N[C@@](C)(C(=O)OC)[C@H]3C(=O)N(CC)C(=O)[C@@H]23)cc1OC (stereo partly specified) ?
IL1B secr inh: 35; ELG1 DNA repair: 0%; DT40 TDP1 no CPT: inconclusive; TDP1 cell CPT: inconclusive

How did O=C(N/N=C/c1cnc(N2CCCCC2)s1)c1ccc(C(F)(F)F)cc1 do in these assays?
VP16 counter: 3.5µM*; IL1B secr inh: 12; RORg inh: 2µM*; ELG1 DNA repair: -6%; DT40 TDP1 no CPT: inconclusive; TDP1 cell CPT: inconclusive

How did O=C(c1cccs1)N1CCN(c2cccc(Cl)c2)CC1 do in these assays?
VP16 counter: -1%; IL1B secr inh: -14; RORg inh: 2%[1.91 µM]; ELG1 DNA repair: 2%; DT40 TDP1 no CPT: -1%; TDP1 cell CPT: -10%

How did O=S(=O)(c1ccc2ccccc2c1)N1CCN(c2ccc(O)cc2)CC1 do in these assays?
IL1B secr inh: 29; ELG1 DNA repair: -30%; DT40 TDP1 no CPT: 8.2µM*; TDP1 cell CPT: 6.5µM*

What do the screens show for `CCN(CC(=O)Nc1ccccc1C(F)(F)F)C(=O)c1cc2c(s1)CCCCC2`?
IL1B secr inh: -53*; ELG1 DNA repair: -7%; DT40 TDP1 no CPT: 23µM*; TDP1 cell CPT: inconclusive

Bioassay records: PubChem, National Center for Advancing Translational Sciences (NCATS)
